Screening results deposited in PubChem by National Center for Advancing Translational Sciences (NCATS).
An excerpt weighted towards active compounds, which were near 21% of everything screened.
Pf growth 96h – P. falciparum growth inhibition at 96 hours; P. falciparum luciferase reporter growth, 96 h; Potency, µM (series often up to 28.7 µM), usual class: inhibitors; hit rate 6.9% among 320,000; AID 504834
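96 h incubation, 37 C, 5% CO2, of luciferase-reporter P. falciparum-infected RBCs (2% hematocrit, 0.05% parasitemia final) with test compounds; endpoint luminescence.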
HCMV inh – inhibitors of human cytomegalovirus. HFF cells, HCMV-luciferase reporter, 72 h; stronger effect = lower value. activity change, negative = inhibition, % at 57.5 µM. hit rate 4.5% among 410,000; in the data active = activity change below about -60%; inconclusive = no clear call, values can overlap the other calls; inactive = above about -39%
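HFF cells seeded 16 h at 37C, treated with compounds, infected with luciferase-reporter HCMV at MOI 1 PFU/cell; luciferase read at 72 h post infection, normalized to buffer-only and Salinomycin controls.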
Pf growth 48h – inhibits P. falciparum growth in the first generation, 48 h; P. falciparum luciferase growth in erythrocytes, 48 h; Potency, µM (highest dose often 28.7 µM), actives largely listed as inhibitors; hit rate 5.9% among 310,000; AID 504832
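In quantitative HTS format, infected erythrocytes bearing luciferase-reporter parasites were treated for a single generation at 37 C. Luminescence after adding detection reagent served as the growth measure.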
Shiga inhibitor – blocks Shiga toxin action in Vero cells; Vero cells, Shiga toxin protein synthesis inhibition reporter; inhibition, % at 38.7 µM; hit rate 9.2% among 290,000; AID 2315; in the data active = inhibition mostly above about 28%, no sharp cut-off; inactive = mostly below about 43%
Cycloheximide cs – counter-screen for Shiga toxin inhibitors: cycloheximide protein synthesis inhibition | cell reporter, cycloheximide protein synthesis inhibition counterscreen | max response, % | hit rate 12% among 300,000 | AID 2314; in the data active = max response mostly above about 13%, no sharp cut-off; inactive = mostly below about 14%; also: read at 38.3 µM for the half of the compounds with a filed dose
HCV inhibitor – blocks hepatitis C virus; Potency, µM (doses to about 41.8 µM), usual class: inhibitors; Huh7.5.1 HCVcc-Cre infection, luciferase reporter, 44 h; hit rate 3.4% among 340,000
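Luciferase read-out (15 sec integration) after a 15 min room-temperature substrate step quantifies HCVcc-Cre infection. Cells, 1,000 per well, had compound added 4 h post-plating, then virus at ~0.5 moi, and were cultured 44 h.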
Numbers stand for hits; - = inactive; ? = inconclusive; . = not tested or not shown; [ ] = another dose, or the depositor's remark. Unless noted, calls follow the shape of the dose curve; as a rule, active = well fitted inhibition curve with a large enough effect; inconclusive = small, poorly fitted or top-dose-only effect, or another doubt; inactive = no such curve, though single readings can be large or run the other way.

SMILES	Pf growth 96h	HCMV inh	Pf growth 48h	Shiga inhibitor	Cycloheximide cs	HCV inhibitor
Cc1ccc(-n2c(-c3cnccn3)n[nH]c2=S)c(Br)c1	-	-	-	-	-	-
Cc1cccc(N2CCN(CC(=O)Nc3ccc(S(=O)(=O)N4CCOCC4)cc3)CC2)c1C	-	-67	?	-	-	10µM
CC(=C/c1ccccc1)/C=N/NC(=O)c1ccc2nc[nH]c2c1	?	?	-	50.6	17.5	-
COc1cc(NC(=O)CC2C(=O)N(c3ccc(Cl)cc3)C(=O)N2Cc2cccs2)cc(OC)c1 (stereo not drawn)	.	-	.	.	.	.
COc1ccc(C2CC(c3cccs3)=NN2C(=O)CCl)cc1OC (stereo not drawn)	?	-97.2	?	41.7	29.2	?
Cc1c(C)c(C)c(S(=O)(=O)NCCC(=O)N2CCN(Cc3ccc(C#N)cc3)CC2)c(C)c1C	-	-	-	.	.	13µM
CCc1cccc(NS(=O)(=O)c2ccc3c(c2)NC(=O)C(C)S3)c1 (stereo not drawn)	-	-	-	-	-	?
CCNc1ccc(Br)cc(C(=O)/C=C/c2c(Cl)cccc2Cl)c1=O	?	.	?	-	-	13µM
CC1(C)NC(=O)N(CC(O)CN(c2cccc([N+](=O)[O-])c2)S(=O)(=O)c2ccccc2)C1=O (stereo not drawn)	-	-	-	-	-	-
COc1cc(OC)c(C2Nc3ccccc3NC3=C2C(=O)CC(C)(C)C3)cc1OC (stereo not drawn)	?	-	-	-	-	-
CCOc1ccc(CNc2ccc(N3CCCC3)cc2)cc1	-	-	1.9µM	-	17	-
COCCN1C(=O)c2[nH]nc(-c3ccccc3O)c2C1c1ccc(OCc2ccccc2)c(OC)c1 (stereo not drawn)	.	-103	.	-	-	.
Clc1ccc(CSc2nnc(-c3c[nH]c4ccccc34)o2)cc1	.	?	-	-	-	?
CCN(CC)S(=O)(=O)c1ccc(N2CCOCC2)c(NC(=O)COc2ccccc2C#N)c1	?	-	12µM	-	-	-
Cc1cc(=O)n(C(NC(=O)c2ccccc2)C(=O)c2ccccc2)cn1 (stereo not drawn)	-	-	-	-	18.6	-
CC1=C(C(=O)Nc2ccc([N+](=O)[O-])cc2)C(c2cccc(C(F)(F)F)c2)NC(=S)N1c1ccccc1 (stereo not drawn)	.	-98	13µM	-	-	?
CNC(=O)c1c(NC(=O)C(C)C)sc2c1CCC2	-	-	2.33µM	-	-	?
O=C(N/N=C/c1cccc(Oc2ccccc2)c1)c1cccc(Br)c1	-	-	?	-	-	?
Cc1sc(NC(=O)CCl)c(C(=O)c2ccccc2)c1C	-	-	13µM	-	12	?
Cc1ccc(NCc2cc3cc4c(cc3n(CC(=O)Nc3ccc(C)cc3)c2=O)OCCO4)cc1	.	-	.	-	-	.
COc1cc(OC)cc(-c2nc3cc(C)ccc3o2)c1	-	-	-	104	58	?
CCCc1ccc(C(=O)CCC(=O)O)cc1	-	-	-	65	52	-
Cn1c(N)c(C(=O)COC(=O)c2cc(S(=O)(=O)N3CCCCC3)ccc2Cl)c(=O)n(C)c1=O	-	-	-	-	-	-
COc1ccc(Cl)cc1S(=O)(=O)N1CCC(C(=O)NCc2ccccn2)CC1	-	-	?	.	.	-
COc1ccc(Cl)cc1N(CC(=O)Nc1ccccc1C(=O)N1CCOCC1)S(C)(=O)=O	-	?	-	-	-	-
SMILES	Pf growth 96h	HCMV inh	Pf growth 48h	Shiga inhibitor	Cycloheximide cs	HCV inhibitor
CCOC(=O)Cn1cc(/C=N/NC(=O)c2cc3ccccc3o2)c2ccccc21	-	-	-	-	26	-
CCn1c(SCC(=O)NC2CCCC2)nnc1C(C)C	-	-	-	-	-	-
O=C(COC(=O)Cc1n[nH]c(=O)c2ccccc12)Nc1cccc(C(F)(F)F)c1	-	-	-	-	-	-
Cc1ccc(C)c(Nc2ccc3nonc3c2[N+](=O)[O-])c1	?	-87	-	-	-	-
O=C(CNS(=O)(=O)c1cccs1)NCCc1ccc(Cl)cc1	13µM	-	-	-	-	-
Cc1ccccc1OCc1nc2ccc(S(=O)(=O)N3CCOCC3)cc2[nH]1	?	-	.	-	-	-
CC(C)c1ccc(CNc2ccc(N3CCOCC3)cc2)cc1	?	-	?	-	-	?
O=C(Nc1nc2ccccc2[nH]1)c1ccc([N+](=O)[O-])cc1	?	-	-	92	28	-
COc1ccccc1CNc1nc(NCC2CC2)nc2ccsc12	.	-70.2	.	.	.	.
NNC(=O)C1C(O)CCC2CN3CCc4c([nH]c5ccccc45)C3CC21 (stereo not drawn)	.	-100.3	.	.	.	-
COc1ccc2cc(C(C)C(=O)O)ccc2c1 (stereo not drawn)	-	-	-	-	-	-
CC(C)(C)C(=O)NC1CC2CCCC(C1)N2C(=O)Nc1ccccc1 (stereo not drawn)	?	?	?	-	-	-
C=CCNC(=O)c1onc(CSc2ccc(F)c(F)c2)c1C(=O)NCC=C	.	-66	.	.	.	-
COc1ccc(-n2c(SCC(=O)O)nnc2-c2ccc(NC(=O)c3ccccc3)cc2)cc1	-	-	5.2µM	-	-	-
Cc1ccc(/C=C/C(=O)OCC(=O)Nc2ccccc2Sc2ccccc2)cc1	?	-	-	-	-	-
COc1cccc(NC(=O)CCNC(=O)Cn2cnc3ccccc3c2=O)c1	.	-	.	.	.	.
Cc1ccc(NC(=O)COC(=O)CSC(=S)N2CCOCC2)cc1	?	-	-	-	27	-
Cc1cccc(NC(=O)Nc2c(C)n(C)n(-c3ccccc3)c2=O)c1C	-	-	-	-	-	-
COC(=O)c1ccc(NC(=O)c2ccc3nccnc3c2)cc1	-	-	-	-	-	?
Cc1ccc(Cl)cc1N1CCN(S(=O)(=O)c2cccc(S(=O)(=O)N3CCCC3)c2)CC1	?	-	-	-	-	?
Cc1ccc(/C=C/C(=O)NC2CCS(=O)(=O)C2)cc1 (stereo not drawn)	-	-	?	-	20	-
CCOc1ccccc1CNCCCSc1nnnn1C	.	-	.	.	.	.
CCC(CC)C(=O)Nc1ccc([N+](=O)[O-])cn1	?	-84	-	-	-	-
Cc1oc(-c2cccc(Cl)c2)nc1CN(C)C1CCOC1 (stereo not drawn)	-	-	-	-	-	-
CC(C)(C)OC(=O)N/N=C/c1cc(N=Nc2ccccc2)ccc1O	?	-	?	-	-	32µM
SMILES	Pf growth 96h	HCMV inh	Pf growth 48h	Shiga inhibitor	Cycloheximide cs	HCV inhibitor
CCN1CCN(CCCNC(=O)c2ccc(/C=C3/Sc4ccccc4N(Cc4ccccc4F)C3=O)cc2)CC1	?	?	?	-	-	11.2µM
Cn1c2ccsc2c2cnn(Cc3ccc(F)cc3)c(=O)c21	-	.	?	.	.	.
COC(=O)c1cn(NC(=O)C2CCC(C)CC2)c(=O)c2ccccc12 (stereo not drawn)	?	-	?	-	-	-
COc1cc(NC(=O)C/C(C)=N/NC(=O)C(=O)NCCO)c(OC)cc1Cl	-	-	-	-	-	-
Cc1ccc(S(=O)(=O)CC(c2ccccc2)N2CCCCC2)cc1 (stereo not drawn)	10.4µM	?	-	-	-	-
CCCCN(CC)CCNC(=O)c1c(C)oc2ncnc(N3CCOCC3)c12	.	-	.	.	.	.
Cc1ccc(C=C2C(=O)c3ccccc3C2=O)s1	12µM	-	.	45	56	-
Cc1ccccc1C(=O)NNc1ccc(-c2csnn2)cc1	-	-	1.9µM	-	-	-
Cc1ccc2cc(CN(Cc3ccco3)C(=O)c3ccccc3)c(=O)[nH]c2c1C	-	-	-	-	-	-
O=S(=O)(N=C1C=CC(=NS(=O)(=O)c2ccccc2)c2ccccc21)c1ccccc1	.	-	.	.	.	.
CCn1ccnc1CN1CCc2c([nH]c3ccccc23)C1CC(C)C (stereo not drawn)	?	-	?	-	-	-
